PubChem BioAssay (NCI)
This is part of a sample that, as a whole, favours compounds with a hit. Of some 83,000 tested, about 20% had one in any assay.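 How to read the values: 0–100, growth inhibition (40 = 60% inhibited); 0, no net growth; -100 to 0, cell death (-40 = 40% of starting cells died; -100 = all dead).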 A number with no mark means an inactive call. Activity calls are given as the source filed them. How the source made its calls: active means growth percent below 10; inactive means the rest.

System: NCI-H23 lung
Assay: NCI-60 one-dose screen, 48 h (100 = growth as untreated, 0 = no growth, -100 = all killed)
Settings: 10 µM unless noted

CN1CCN(Cc2ccc(NC(=O)c3[nH]ncc3Nc3ncnc4c3CCC4)cc2)CC1 was tested, and the growth was 5.19% (active).
In the case of C=CC[N+]1(CC)CCN=C1CCCCCCCCCCCCCCCCC (stereo not drawn), the growth is reported as -92.9% (active).
In the case of O=C(Nc1ccc(CN2CCOCC2)cc1)c1[nH]ncc1Nc1ncnc2sccc12, the growth is reported as -3.72% (active).

Going from CCN(C(=O)CN1CCN(c2cc3c(cc2F)c(=O)c(C(=O)O)cn3C2CC2)CC1)c1nc(-c2ccc(OC)cc2)cs1 to COc1ccc(N(Cc2cc(OC)c(OC)c(OC)c2)C2OC(=O)c3ccccc32)cc1 (stereo not drawn), the growth falls from 66% to 36.7%.

Going from C[C@@H]1CC[C@@H]2[C@@H]1[C@H](OC(=O)/C=C/c1ccccc1)[C@]1(C3CCCCC3)C[C@@H](OC(=O)CO)[C@@]2(C)O1 to O=C([C@@H](COCc1ccccc1)N1C(=O)[C@@H](N2C(=O)OC[C@@H]2c2ccccc2)[C@H]1/C=C/c1ccccc1)N1CCC(CCN2CCCCC2)CC1, the growth rises from 81.9% to 87%.

Compared with Cc1cc(=O)oc2cc(Oc3nc(-c4ccc(Cl)cc4)cn4c(-c5ccc(Cl)cc5)cnc34)ccc12, Cn1c2ccccc2c2c3c(c4c5ccccc5[nH]c4c21)C(=O)N(N)C3=O is lower in growth: 78.1% for the first, 46.1% for the second.

First: Nc1cc2ccncc2c2ccccc12
Second: OC(c1cccc(C(F)(F)F)c1)c1cnccc1NC1CCCCCC1 (stereo not drawn)
The growth of the first is higher: 67.7% for the first, 26.1% for the second.

Going from COC(/C=C/c1ccc([N+](=O)[O-])cc1)OC to O=C(CNC1C2CC3CC(C2)CC1C3)Sc1nnc2sc3ccccc3n12 (stereo not drawn), the growth falls from 96.5% to 95%.
